Measurements from PubChem BioAssay (NCATS).
Inconclusive results are not listed. Activity calls are given as the source filed them. Calls follow the shape of the full dose curve.

These molecules were tested against Atrial natriuretic peptide receptor 1 (Homo sapiens) (UniProt P16066) (assay: Natriuretic polypeptide receptor (hNpr1) antagonism - Pilot CMLD screen (AID 1347052;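 also: HEK293 cells with hNpr1 stimulated by hNppA peptide at 0.1 nM; cGMP level read as GloSensor luciferase luminescence after agonist stimulation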)). Settings: HEK293 hNpr1 GloSensor cGMP luminescence, ANP-stimulated; series mostly up to 9.22 µM; activity change, negative = inhibition: at the top concentration.
% is scaled to controls: 0 for no effect and ±100 for the full control effect.

Sequence of Atrial natriuretic peptide receptor 1 (Homo sapiens) (P16066 whole entry, looked up): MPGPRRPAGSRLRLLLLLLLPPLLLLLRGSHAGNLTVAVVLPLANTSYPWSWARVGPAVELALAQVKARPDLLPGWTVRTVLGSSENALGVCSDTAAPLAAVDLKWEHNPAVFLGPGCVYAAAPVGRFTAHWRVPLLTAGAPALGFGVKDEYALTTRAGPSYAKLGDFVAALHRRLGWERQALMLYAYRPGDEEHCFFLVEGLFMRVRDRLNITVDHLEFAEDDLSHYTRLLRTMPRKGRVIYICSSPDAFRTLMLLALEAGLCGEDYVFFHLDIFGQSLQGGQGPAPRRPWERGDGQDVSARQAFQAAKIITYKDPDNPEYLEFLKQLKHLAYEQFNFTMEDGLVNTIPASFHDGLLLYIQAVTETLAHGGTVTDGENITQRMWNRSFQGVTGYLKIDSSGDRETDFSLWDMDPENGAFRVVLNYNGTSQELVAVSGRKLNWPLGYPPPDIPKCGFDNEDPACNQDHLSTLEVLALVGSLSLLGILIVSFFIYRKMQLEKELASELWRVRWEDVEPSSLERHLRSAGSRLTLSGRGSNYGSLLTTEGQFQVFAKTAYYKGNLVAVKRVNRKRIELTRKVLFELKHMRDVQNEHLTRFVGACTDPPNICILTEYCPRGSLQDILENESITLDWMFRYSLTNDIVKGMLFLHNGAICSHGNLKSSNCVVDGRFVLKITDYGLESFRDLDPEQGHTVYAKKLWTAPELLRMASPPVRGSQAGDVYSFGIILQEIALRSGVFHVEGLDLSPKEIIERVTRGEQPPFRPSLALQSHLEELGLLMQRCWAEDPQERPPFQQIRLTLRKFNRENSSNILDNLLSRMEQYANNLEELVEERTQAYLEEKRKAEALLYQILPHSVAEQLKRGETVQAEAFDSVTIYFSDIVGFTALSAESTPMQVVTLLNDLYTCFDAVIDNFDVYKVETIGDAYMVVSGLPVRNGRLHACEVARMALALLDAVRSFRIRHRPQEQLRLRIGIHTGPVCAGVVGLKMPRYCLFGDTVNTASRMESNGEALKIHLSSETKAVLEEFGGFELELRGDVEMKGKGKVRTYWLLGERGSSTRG

Activity change, negative = inhibition, inactive:
COc1ccc2c(c1)c(CC(=O)NCc1ccc3c(c1)OCO3)c(C)n2C(=O)c1ccc(Cl)cc1 -2.86%
COc1cccc(-c2coc3ccc(Br)cc3c2=O)c1 -17.2%
COc1ccc([C@]23Cc4c(ccc5ccccc45)[C@H](O2)C2=C(CCCC2=O)O3)cc1 3.23%
COc1cccc([C@@H](NC(=O)C(F)(F)F)[C@@H]2CCCC=C2c2ccccc2)c1 3.33%
COC(=O)CCC(=O)OC1(C)C(=O)C=C2C=C(C3CC3)N(Cc3ccc(OC)cc3)C=C2C1=O (configuration not stated) -0.384%
COC(=O)C1=C(C(=O)OC)[C@@H]2N(C)c3ccccc3[C@@]23CCC(=O)N(Cc2ccc4c(c2)OCO4)C3=N1 5.38%
COc1ccc([C@]23Cc4cc(OC)c(OC)cc4[C@H](O2)c2c(cc(C)oc2=O)O3)cc1 -0.0632%
O=c1oc2ccccc2c2c1[C@H]1O[C@](c3ccsc3)(Cc3ccccc31)O2 7.73%
CC(CCC(=O)OC[C@H]1O[C@H](C#Cc2ccccc2)C=C[C@H]1Oc1ccc(C)cc1)=NO[C@H](C)c1cn([C@@H]2COC[C@@H]2O)nn1 0.386%
O=C1Nc2cccc(Br)c2[C@@]12O[C@H](COc1ccccc1)CC1=CCC[C@H]12 -1.03%
CC(=O)C1=C(C)N(Cc2ccccc2)C(=O)NC1CCc1ccccc1 (configuration not stated) -2.34%
CC1=CC[C@@H](COc2ccccc2)O[C@@]2(C1)C(=O)N(CC1CC1)c1ccccc12 3.75%
C#CCOCC#CC[C@@]1(C(=O)OC)C=C[C@@H](C)[C@H](c2ccccc2Br)N1C(=O)C(F)(F)F -5.23%
CCN1C(N(C)CCOC)=NC(c2cccc(F)c2)C(C(=O)OC)=C1C (configuration not stated) -6.06%
CC1(OC(=O)c2ccc(Cl)nc2)C(=O)C=C2C=C(c3ccsc3)OC=C2C1=O (configuration not stated) 1.19%
COc1cc2c(c(OC)c1OC)[C@@]1(c3ccccc3)CCCC[C@H]1[C@@H]2NC(=O)C(F)(F)F 4.74%
CC(=O)O[C@@H]1C(CO[Si](C)(C)C(C)(C)C)=C(Br)C(=O)[C@@H]2O[C@]12C -0.457%
C#CCCCON=C1C[C@@H](O)[C@H](O)[C@H]2[C@@H]3C(=O)N(Cc4ccc5c(c4)OCO5)C(=O)[C@@H]3CC[C@@H]12 8.45%
O=C1C2=C(C(=O)c3ccccc31)[C@H]1O[C@](c3ccsc3)(Cc3c1ccc1ccccc31)O2 -0.742%
Cc1ccc2[nH]c3nc(CCCn4ccnc4-c4ccccc4)nnc3c2c1 12.2%
CC12C=C(C=Cc3ccccc3)C(C)(C1)C(c1ccccc1)CC2=O (configuration not stated) -2.8%
COc1cccc([C@@H]2Oc3ccc(Br)cc3C(=O)[C@@H]2O)c1 0.283%
COc1ccc(-c2nc3c(c4c2C[C@H](c2ccccc2)OC4)CN(C(=O)Nc2cccc(C#N)c2)CC3)c(C)c1 2.78%
COC(=O)NC(c1ccccc1)c1c[nH]c2ccc(OC)cc12 (configuration not stated) 7.78%
C=C(C)C[C@@]1(c2ccccc2)Oc2ccccc2C2=NCCN=C21 1.22%
COC(=O)CCC(=O)OC1(C)C(=O)C=C2C=C(C3CC3)OC=C2C1=O (configuration not stated) 13%
C[C@H]1C=CCC(=O)N[C@@H](c2ccc3ccccc3c2)[C@@H](C)C=CCC(=O)N[C@@H]1c1ccc2ccccc2c1 1.32%
COC(=O)C1=C(C)N(CC2CC2)C(=O)NC1c1ccc(Br)cc1 (configuration not stated) -1.1%
C[C@@H]1C=CCC(=O)N2[C@H](CC(=O)N[C@@H]1c1ccccc1)C[C@@H](C)[C@@H]2c1ccccc1 6.71%
C[C@H]1CC[C@H]2C(=O)N(Cc3ccccc3)C[C@@H](O)CN2[C@H]1c1cccc(Br)c1 -1.24%
COc1ccc(N2C(=O)N3[C@H](c4ccccc4)[C@@H](C)C[C@H]4c5ccccc5C[C@]43C2=O)cc1 2.95%
N#Cc1ccc2c(c1)C[C@]1(CCCCN3C(=O)c4ccccc4C3=O)Oc3cc(-c4ccccc4)oc(=O)c3[C@H]2O1 -24.9%
CCc1cc2c(nc1CC)CCN(CCC(C)=NO[C@@H]1O[C@H](COC(C)=O)[C@@H](OC(C)=O)[C@H](OC(C)=O)[C@@H]1OC(C)=O)C2 1.63%
COC(=O)C1=C(C)N(CC2CC2)C(=O)NC1CCc1ccccc1 (configuration not stated) -5.63%
CC(=O)OC[C@H]1O[C@H](CC=NO[C@@H](C)c2cn([C@H](CO)Cc3ccccc3)nn2)C=C[C@@H]1OC(C)=O 10.7%
CC(CCN1CCCc2nc(C)c(C)cc21)=NOC[C@@H](O)COCc1ccco1 8.1%

Potency, inactive:
CC1=C[C@@H](COCc2ccccc2)O[C@@]2(C1)C(=O)Nc1cccc(Br)c12
